Results as given in ChEMBL document CHEMBL3988442, “University of Dundee, Small-Polar-MMV Screening Library” (2021).

target: T1, Arginase-2, mitochondrial (Homo sapiens) (UniProt P78540); experiment: in vitro enzyme assay to detect the production of urea directly proportional to the activity of Arginase II; assay type: functional; parameters: scale not given: in the data most compounds retested in dose-response had high values; settings: 30 µM
T1 sequence (whole entry): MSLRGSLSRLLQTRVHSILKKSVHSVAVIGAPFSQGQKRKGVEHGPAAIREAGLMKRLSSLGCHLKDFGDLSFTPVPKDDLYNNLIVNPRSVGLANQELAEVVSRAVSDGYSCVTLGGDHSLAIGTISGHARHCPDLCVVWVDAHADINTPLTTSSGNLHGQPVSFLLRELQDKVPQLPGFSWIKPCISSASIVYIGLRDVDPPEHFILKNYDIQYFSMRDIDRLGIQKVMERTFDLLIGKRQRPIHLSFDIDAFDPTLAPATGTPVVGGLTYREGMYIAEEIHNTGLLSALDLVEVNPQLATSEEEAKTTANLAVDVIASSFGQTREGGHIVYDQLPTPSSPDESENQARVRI

| Compound | Percent Effect |
| --- | --- |
| CC(=O)N1CCN(C(=O)Cn2ccc3c(Cl)cccc32)CC1 | 2.7% |
| CN1CCC(c2cncc(-c3cccc(Cl)c3)n2)CC1 | 4.87% |
| COc1cc(C2SC(C)=Nc3c2c(=O)[nH]n3C2CCCC2)ccc1O (stereo unspecified) | 3.78% |
| CC(C)(C)OC(=O)Cn1cccc(S(=O)(=O)N2CCCC2)c1=O | 7.03% |
| COc1ccccc1Oc1ncccc1CNC(=O)C(C)CN (stereo unspecified) | 11.3% |
| CCCNC(=O)c1cc(Br)c2c(c1)OCCO2 | 5.95% |
| CC(C)CS(=O)(=O)CC(=O)N1CCCC1c1noc(C2CC2)n1 (stereo unspecified) | 5.95% |
| CNC(=O)CCNC(=O)c1cc(Br)c2c(c1)OCCO2 | -10.3% |
| COc1ccccc1Oc1ncccc1CNC(=O)C(O)C(F)(F)F (stereo unspecified) | 3.78% |
| c1ccc(OC2COC3(CCN(Cc4ccccn4)CC3)C2)cc1 (stereo unspecified) | 0.54% |
| CN(Cc1ccco1)[C@@H]1CN(Cc2nccn2C)[C@@H]2CCCO[C@H]12 | 11.3% |
| CC(C)c1ncc(CN2CCOC(C(=O)Nc3ccccc3)C2)cn1 (stereo unspecified) | 3.78% |
| COc1ccc(C(=O)N(CCC#N)Cc2ccccn2)cc1 | 1.62% |
| CCOc1cccc(C(=O)N(CCC#N)Cc2ccccn2)c1 | 13.5% |
| CNC(=O)[C@H]1C[C@@H]2CN(C(=O)c3ccsc3)C[C@@H]2N1S(C)(=O)=O | 8.11% |
| CCCS(=O)(=O)CC(=O)N1CCCC1c1noc(C2CC2)n1 (stereo unspecified) | 7.03% |
| COc1ccc2c(c1)OCC(CNC(=O)c1cnc(NC(C)C)nc1)C2 (stereo unspecified) | 2.7% |
| O=c1[nH]c2c(c(=O)n1C1CCCCC1)CCC2NCc1ccccc1 (stereo unspecified) | 9.19% |
| COc1ccc(C(=O)N2C[C@@H](C(=O)O)[C@H](c3ccccc3)C2)c(C)c1 | -7.03% |
| CN(Cc1ccco1)[C@@H]1CN(CC2CCOCC2)[C@@H]2CCCO[C@H]12 | 4.87% |
| O=C(Cn1nc2c(cc1=O)CCCC2)NC(C(=O)O)c1ccccc1 (stereo unspecified) | -2.7% |
